The text below walks through data of PubChem BioAssay (NCI).

The structures appear in SMILES notation. Compounds without any hit were thinned out: in the full panel of roughly 83,000, 20% have a hit.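 Negative percent growth values reflect cell death: -40 means 40% of the cells present at the start died, and -100 means all died.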 Unmarked numbers belong to inactive results. Active and inactive are the calls of the source. Rule for the calls: active = growth percent below 10; inactive = the rest.

One test deals with TK-10 renal. In words: NCI-60 one-dose screen, 48 h (100 = growth as untreated, 0 = no growth, -100 = all killed). Conditions: 10 µM unless noted.
In the case of `CCN(CC)CCOc1ccc(-c2c(-c3ccccc3)c(=O)oc3ccccc23)cc1`, the growth was 95.9%.

With `COc1ccc2c(O)c(/C=C3\N=Nc4ccccc43)oc2c1C[C@@H]1CCNC[C@H]1F`, the growth is 84.2%.

Take `COc1cc(OC)cc(C2=C3CC[C@@H]4[C@H](CC[C@]5(C)C(=O)CC[C@@H]45)C3=CC3C(O)c4cccnc4N4C(=O)COC234)c1` (some centres not stated): the growth was 96.5%.

As for `CC(=O)N1N=C(c2ccc(Nc3nc(Nc4ccc(Cl)cc4)nc(Nc4ccc(Cl)cc4)n3)cc2)CC1c1ccco1` (configuration not stated), the growth is 110%.

Take `CCS/C(Nc1ccccc1)=C(\C#N)C(=O)N/N=C/c1ccc(Cl)cc1Cl`: the growth was 56.7%.

`CCOC(=O)C(=Cc1cccc(Cl)c1)C(=O)OCC`: the growth was 3.56% (active).

Take `CN[C@]12CC3(C=CC(=O)C=C3)O[C@@]1(Cc1ccc(OC)cc1)N(C)C(=O)N2`: the growth was 24.1%.

The subject of a further test is ACHN renal. Described as above. As to conditions: 10 µM unless noted.
In the case of `Cn1cc(-c2csc(-c3ccc(Cl)cc3)n2)c2cccnc21`, the growth was -50.9% [100 µM] (active).

With `COc1cc(-c2nc(SCCC(C)C)nc(Nc3ccccc3Cl)c2C#N)cc(OC)c1OC`, the growth was 97.1%.

Regarding `CCn1c(=S)[nH]c2c(=O)n(C)c(=O)n(C)c21`, the growth was 97.6%.

As to `c1ccc(CNc2c3ccccc3nc3ccccc23)cc1`, the growth was 18.1%.

For `COCCn1c(-c2csc(-c3cn(C)c4ccc(OC)cc34)n2)cc2cccnc21`, the growth is 70.9%.

For the compound `CCOC(=O)CSc1ncnc2c1c(-c1ccccc1)c(-c1ccccc1)n2-c1ccc(C)cc1`, the growth was 90.7%.

For `COc1cc2oc(-c3cccc(NC(=O)c4cccc(Br)c4)c3)cc(=O)c2c(OC)c1OC`, the growth is 44.1%.

For `Cc1ccc(Cl)cc1Nc1nc(C(F)(F)F)ccc1C(=O)N/N=C/c1cccnc1`, the growth is 10.2%.

In the case of `Cn1c(=O)c2c(nc(NC3=NS(=O)(=O)c4ccccc43)n2CC(=O)N2CCc3ccccc32)n(C)c1=O`, the growth is 102%.

For the compound `Cc1cccc(Cl)c1NC(=O)c1ccc2nc(NC(=O)NCCN(C)C)sc2c1`, the growth was 92.9%.

As for `CCOC(=O)c1c(C)nc2c(c1N)CC(=O)N2Cc1cc(F)cc(Cl)c1`, the growth is 88.2%.

As for `COC(C(=O)[C@@H](O)[C@@H](C)O)[C@@H]1Cc2cc3cc(O[C@H]4C[C@@H](O[C@H]5C[C@@H](O)[C@H](O)C(C)O5)[C@H](O)C(C)O4)cc(O)c3c(O)c2C(=O)[C@H]1O[C@H]1C[C@@H](O[C@H]2C[C@@H](O[C@H]3C[C@@H](OC)[C@H](O)C(C)O3)[C@@H](O)C(C)O2)[C@H](O)C(C)O1` (some centres not stated), the growth was 53.6%.

Regarding `CN([O-])c1nc(N(C)[O-])nc(N2CCOCC2)n1.CN([O-])c1nc(N(C)[OH2+])nc(N2CCOCC2)n1.[Fe+3]`, the growth is 82.8% [100 µM].

For the compound `CCOP(=O)(OCC)c1nc(-c2ccccc2)oc1NCc1cccnc1`, the growth was 103%.

For the compound `CCn1c(SCC(=O)c2ccc(Br)cc2)nnc1-c1ccncc1`, the growth is 109%.

As for `CCCCNc1ccc(C#N)c(OCCN(CC)CC)c1`, the growth is 101%.

As for `N#Cc1c(-c2ccc(Cl)cc2)nc(NN=Cc2cccc(O)c2)nc1N1CCOCC1`, the growth is 60.9%.

In the case of `CS(=O)(=O)Nc1cc(-c2ccc3ncnc(Nc4c(Cl)ccc5c4OCO5)c3c2)cnc1Cl`, the growth is 11.7%.

In the case of `Fc1cccc(CNc2c3ccccc3nc3ccccc23)c1F`, the growth is 30.6%.

Consider `COC(=O)CNC(=O)[C@H](Cc1ccccc1)NCc1ccncc1`, for which the growth is 107%.

Regarding `O=C(NCCCN1CCOCC1)c1cccc(N2C(=O)/C(=C/c3ccc(F)cc3)SC2=S)c1`, the growth is 87.2%.

For `O=[N+]([O-])/C(=C/C=C/c1ccccc1)c1ccccc1`, the growth was 10.6%.

Take `Cn1cc(-c2csc(-c3c[nH]c4ccc(Br)cc34)n2)c2cnccc21`: the growth is -98.6% (active).

Turning to `C=C(C)[C@@H]1CC[C@]2(C(=O)N3CCN(C)CC3)CC[C@]3(C)[C@H](CC[C@@H]4[C@@]5(C)CC(=C/c6ccncc6)/C(=N/O)C(C)(C)[C@@H]5CC[C@]43C)[C@@H]12`, the growth was 75.9%.

For the compound `COc1cc(N2C(=O)[C@H](O)C2c2ccc(SC)cc2)cc(OC)c1OC` (some centres not stated), the growth was 31.8%.

As to `CCCCC(=O)c1ccco1`, the growth is 96.7%.

For `C=C(C)[C@@H]1CC[C@]2(C)[C@H](CC=C3[C@@H]4[C@H](C)[C@@H](C)CC[C@]4(CO)CC[C@]32C)[C@@]1(C)CCCN`, the growth is 63.4%.

`COc1ccc2[nH]cc(-c3nc(-c4c[nH]c5ccncc45)cs3)c2c1`: the growth was 4.58% (active).

`Oc1ccc(CN2CCC(N3CCCCC3)CC2)c2cccnc12`: the growth is 8.86% (active).

Take `CC(C)(C)c1cc(-c2nc3ccc(N4CCN(S(C)(=O)=O)CC4)cc3[nH]2)cc(C(C)(C)C)c1O`: the growth was 72.4%.

As for `COc1ccc2c(c1)c(-c1noc(C(=O)c3cn(C)c4ccc(Br)cc34)n1)cn2C`, the growth is 103%.

With `C[C@H](NC(=O)[C@@H](C)N)[C@H](Oc1ccc2c(cnn2-c2ccc(F)cc2)c1)c1ccc2c(c1)OCCO2`, the growth was 59%.

Consider `C=C(C)[C@@H]1CC[C@]2(C(=O)O)CC[C@]3(C)[C@H](CC[C@@H]4[C@@]5(C)C[C@@H](Cc6cn(CCO[C@@H]7O[C@H](COC(C)=O)[C@H](OC(C)=O)[C@H](OC(C)=O)[C@H]7OC(C)=O)nn6)[C@H](O)C(C)(C)[C@@H]5CC[C@]43C)[C@@H]12`, for which the growth was 86%.

`CCN(CC)CCOc1ccc(-c2c(-c3ccccc3)c(=O)oc3ccccc23)cc1`: the growth was 100%.

On to `COc1ccc2c(O)c(/C=C3\N=Nc4ccccc43)oc2c1C[C@@H]1CCNC[C@H]1F`, for which the growth was 61.3%.

For the compound `COc1cc(OC)cc(C2=C3CC[C@@H]4[C@H](CC[C@]5(C)C(=O)CC[C@@H]45)C3=CC3C(O)c4cccnc4N4C(=O)COC234)c1` (some centres not stated), the growth is 102%.

In the case of `CC(=O)N1N=C(c2ccc(Nc3nc(Nc4ccc(Cl)cc4)nc(Nc4ccc(Cl)cc4)n3)cc2)CC1c1ccco1` (configuration not stated), the growth was 98.8%.

As for `CCS/C(Nc1ccccc1)=C(\C#N)C(=O)N/N=C/c1ccc(Cl)cc1Cl`, the growth was 38.2%.

With `CCOC(=O)C(=Cc1cccc(Cl)c1)C(=O)OCC`, the growth was -72.9% (active).

On to `CN[C@]12CC3(C=CC(=O)C=C3)O[C@@]1(Cc1ccc(OC)cc1)N(C)C(=O)N2`, for which the growth was -86.3% (active).
